High-throughput results (PubChem)
UCHL1 inh: inhibitors of human UCHL1 deubiquitinase. purified UCHL1, Ub-rhodamine cleavage fluorescence. AID 1645859, 2021. Ubiquitin carboxyl-terminal hydrolase isozyme L1 (Homo sapiens), P09936. actives 0.2% (n = 47,000). inhibition, % at 20 µM
USP17 block: inhibitors of human USP17 deubiquitinase | purified USP17, Ub-rhodamine cleavage fluorescence, 3 h | inhibition, % at 50 µM | actives 6.5% (n = 47,000)
USP8 inh: inhibitors of human USP8 deubiquitinase; actives 4.2% (n = 47,000); inhibition, % at 20 µM; purified USP8, Ub-rhodamine cleavage fluorescence, 30 min; Ubiquitin carboxyl-terminal hydrolase 8 (Homo sapiens), P40818; AID 1645853, 2021
USP10 inh: inhibitors of human USP10 deubiquitinase. purified USP10, Ub-rhodamine fluorescence, 60 min. inhibition, % at 20 µM. actives 1.1% (n = 47,000). AID 1645856, 2021
USP30 inh: inhibitors of human USP30 deubiquitinase. Ubiquitin carboxyl-terminal hydrolase 30 (Homo sapiens), Q70CQ3. purified USP30, Ub-rhodamine cleavage fluorescence. inhibition, % at 25 µM. actives 5.3% (n = 47,000). AID 1645860, 2021
USP7 block: inhibitors of human USP7 deubiquitinase; purified USP7, Ub-rhodamine cleavage fluorescence; actives 0.3% (n = 47,000); inhibition, % at 20 µM
Active calls of the source: *. In the library only some 13% were active in any assay of this set; here they are far more common. Cut-off read from the data, not from the text of the source: active = inhibition above about 30%; inactive = the rest.

How did Cc1ccc2[nH]cc(S(=O)(=O)c3cc(F)cc(F)c3)c(=O)c2c1 do in these assays?
UCHL1 inh: 28.2; USP17 block: 12.1; USP8 inh: 98.1*; USP10 inh: 26.0; USP30 inh: 8.5; USP7 block: 36.1*

Results for CN(C)c1ccc(-c2noc(C(=O)NCc3ccncc3)n2)cc1 ?
UCHL1 inh: 2.2; USP17 block: 10.0; USP8 inh: 12.9; USP10 inh: 1.6; USP30 inh: 31.0*; USP7 block: -3.6

How did CN(CC(=O)Nc1ccc(Cl)cc1)c1cnn(-c2nc3ccccc3[nH]2)c(=O)c1Cl do in these assays?
UCHL1 inh: 3.5; USP17 block: 9.9; USP8 inh: 30.4*; USP10 inh: 25.0; USP30 inh: 3.3; USP7 block: 17.1

Results for Cc1cc(CN2C(=O)NC(C)(c3cccc4ccccc34)C2=O)on1 (configuration not stated) ?
UCHL1 inh: 0.0; USP17 block: 0.9; USP8 inh: 12.9; USP10 inh: -0.1; USP30 inh: 13.4; USP7 block: -15.3

What do the screens show for `O=C(Nc1cnc2ccccc2c1)Nc1ccccc1Cl`?
UCHL1 inh: 2.2; USP17 block: 55.0*; USP8 inh: 3.5; USP10 inh: 3.9; USP7 block: 3.2

What do the screens show for `CC(C)CCN1C(=O)C2C(C(=O)Nc3ccc(F)cc3)C3(C)C=CC2(O3)C1C(=O)NC1CCCCC1` (configuration not stated)?
UCHL1 inh: 1.7; USP17 block: 23.8; USP8 inh: 8.0; USP10 inh: 0.9; USP30 inh: 36.3*; USP7 block: -118.9

Results for COc1ccc(NC(=O)COc2ccc3ccc(=O)oc3c2)cc1 ?
UCHL1 inh: -1.6; USP17 block: 56.9*; USP8 inh: 4.6; USP10 inh: 2.2; USP30 inh: 15.3; USP7 block: 2.8

Results for COC(=O)c1c(C)nn(C)c1-c1ccno1 ?
UCHL1 inh: 2.8; USP17 block: 15.7; USP8 inh: 14.0; USP10 inh: 0.7; USP30 inh: 30.8*; USP7 block: 7.7

What do the screens show for `O=C(NCc1ccc(F)cc1)c1ccc(-c2ccccc2F)o1`?
UCHL1 inh: 4.9; USP17 block: 22.8; USP8 inh: 17.4; USP10 inh: 6.1; USP30 inh: 17.1; USP7 block: 5.9

Results for CCC(=O)Nc1nc2cc(NS(=O)(=O)c3cccc(C)c3)ccc2s1 ?
UCHL1 inh: 4.4; USP17 block: 22.4; USP8 inh: 4.7; USP10 inh: 4.0; USP30 inh: 10.8; USP7 block: 5.6

What do the screens show for `O=S(=O)(c1ccc2c(c1)OCCO2)N(Cc1ccccc1)Cc1nnc(-c2ccccc2)o1`?
UCHL1 inh: 5.6; USP8 inh: 14.8; USP10 inh: 2.7; USP30 inh: 74.3*; USP7 block: 9.3

Results for O=C(Nc1ccc(-n2cccc2)cc1)c1ccc(Cl)cc1 ?
UCHL1 inh: 1.5; USP17 block: -23.1; USP8 inh: 17.8; USP10 inh: 0.0; USP30 inh: 7.0; USP7 block: 1.6

Results for COc1ccc2c(c1)c1ncn(CCCn3ccnc3)c(=O)c1n2C ?
UCHL1 inh: -3.6; USP17 block: 0.8; USP8 inh: 5.2; USP10 inh: 0.9; USP30 inh: -1.2; USP7 block: 0.0

What do the screens show for `CO[C@H]1C[C@@H]2CC[C@@H](C)[C@@](O)(O2)C(=O)C(=O)N2CCCC[C@H]2C(=O)O[C@H]([C@H](C)C[C@@H]2CC[C@@H](O)[C@H](OC)C2)CC(=O)[C@H](C)/C=C(\C)[C@@H](O)[C@@H](O)C(=O)[C@H](C)C[C@H](C)/C=C/C=C/C=C/1C`?
UCHL1 inh: -8.0; USP17 block: -29.8; USP8 inh: -72.5; USP10 inh: -9.3; USP30 inh: -143.6; USP7 block: -5.9

How did CCCCn1cnc2c3cc(F)ccc3n(C)c2c1=O do in these assays?
UCHL1 inh: 0.2; USP17 block: 65.0*; USP8 inh: 15.1; USP10 inh: 3.9; USP30 inh: 64.6*; USP7 block: -26.5

What do the screens show for `c1ccc(-n2nnc(-c3noc(-c4ccccn4)n3)c2-c2ccncc2)cc1`?
UCHL1 inh: -0.2; USP17 block: 63.5*; USP8 inh: 32.1*; USP10 inh: 4.0; USP30 inh: 4.5; USP7 block: 1.4
